Measurements: PubChem BioAssay (NCI)
Compounds without any hit were thinned out: in the full panel of roughly 79,000, 15% have a hit. The source made the active and inactive calls. Cut-off read from the data, not from the text of the source: active = growth inhibition above about 70%; inactive = the rest.

Experiments:
[1] = NCI Yeast Anticancer Drug Screen. Data for the rad50 strain (AID 155);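 note: 0% = growth of vehicle-only cultures of the same strain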; conditions: S. cerevisiae rad50 strain growth inhibition, hits give high values
Summary of the method: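 Inhibition values express reduced yeast growth in compound-treated cultures relative to vehicle-treated controls.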

[2] = NCI Yeast Anticancer Drug Screen. Data for the mec2-1 strain (AID 157); conditions: S. cerevisiae mec2-1 strain, hits give high values
Summary of the method: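 Each compound was tested on mec2-1 yeast, a strain altered in DNA damage repair or cell cycle control. Growth inhibition is reported relative to vehicle.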

[3] = NCI Yeast Anticancer Drug Screen. Data for the sgs1 mgt1 strain (AID 161);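 note: 0% = growth of cultures given vehicle only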; conditions: S. cerevisiae sgs1 mgt1 strain, hits give high values
Summary of the method: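 Test agents were incubated with a DNA-repair-mutant yeast strain. Growth was then read and compared against vehicle-treated controls.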

[4] = NCI Yeast Anticancer Drug Screen. Data for the cln2 rad14 strain (AID 165);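 note: 0% = growth equal to vehicle treated cultures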; conditions: S. cerevisiae cln2 rad14 strain, hits give high values
Summary of the method: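 Test compounds were added to cln2 rad14 yeast cultures; inhibition of growth was then determined by comparison with vehicle treatment.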

[5] = NCI Yeast Anticancer Drug Screen. Data for the bub3 strain (AID 167); conditions: S. cerevisiae bub3 mutant strain, hits give high values
Summary of the method: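 Steps: expose the mutant yeast strain to compound; grow alongside vehicle-treated cultures; measure growth; express inhibition against the vehicle cultures.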

[6] = NCI Yeast Anticancer Drug Screen. Data for the mlh1 rad18 strain (AID 175); conditions: S. cerevisiae mlh1 rad18 strain growth inhibition, hits give high values
Summary of the method: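 Inhibition values reflect reduced growth of mutant yeast versus vehicle-treated controls following compound exposure; the mutations affect DNA damage repair.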

[7] = at 5.0 µM (retest, dose inferred, filed as 0.5)
[8] = at 50.0 µM (retest, dose inferred, filed as 5.0)

SMILES | growth inhibition [1, 7] | growth inhibition [1, 8] | growth inhibition ([1]; at 50.0 µM) | growth inhibition [2, 7] | growth inhibition [2, 8] | growth inhibition ([2]; at 50.0 µM) | growth inhibition [3, 7] | growth inhibition [3, 8] | growth inhibition ([3]; at 50.0 µM) | growth inhibition [4, 7] | growth inhibition [4, 8] | growth inhibition ([4]; at 50.0 µM) | growth inhibition [5, 7] | growth inhibition [5, 8] | growth inhibition ([5]; at 50.0 µM) | growth inhibition [6, 7] | growth inhibition [6, 8] | growth inhibition ([6]; at 50.0 µM)
CCc1cccc(CC)c1Nc1nc2c(s1)C(=O)c1ccccc1C2=O | 100% (active) | 99% (active) | 89.5% (active) | 100% (active) | 99% (active) | 91.9% (active) | 100% (active) | 99% (active) | 92.7% (active) | 87% (active) | 98% (active) | 90.3% (active) | 100% (active) | 99% (active) | 92.2% (active) | 99% (active) | 98% (active) | 90.8% (active)
Nc1ncnc2c1ncn2CC(O)CN(CCO)CCO (stereo unspecified) (tested in a mixture with another compound) | -24% (inactive) | -1% (inactive) | -5% (inactive) | -10% (inactive) | -7% (inactive) | -3.15% (inactive) | -11% (inactive) | -3% (inactive) | -12.1% (inactive) | -12% (inactive) | 4% (inactive) | 18.8% (inactive) | 7% (inactive) | 15% (inactive) | 2% (inactive) | -15% (inactive) | -17% (inactive) | 22.2% (inactive)
N#CC1(C#N)C(C#N)(C#N)C12CCC2 | 4% (inactive) | 87% (active) | 35.2% (inactive) | 6% (inactive) | 88% (active) | 49.8% (inactive) | 6% (inactive) | 91% (active) | 50.6% (inactive) | 0% (inactive) | 65% (inactive) | -2.45% (inactive) | 7% (inactive) | 96% (active) | 70% (active) | 2% (inactive) | 96% (active) | 83.8% (active)
CC1(C)CC(=O)C2=C(C1)Nc1ccccc1CC2c1c[nH]c2ccccc12 (stereo unspecified) | -6% (inactive) | 77% (active) | -7.2% (inactive) | -1% (inactive) | 85% (active) | 3.35% (inactive) | -8% (inactive) | 68% (inactive) | 5.35% (inactive) | -62% (inactive) | 82% (active) | 52.2% (inactive) | -4% (inactive) | 68% (inactive) | 10.8% (inactive) | 0% (inactive) | 84% (active) | 0% (inactive)
Cc1cn(C2CC(Br)C(COC(c3ccccc3)(c3ccccc3)c3ccccc3)O2)c(=O)[nH]c1=O (stereo unspecified) | 10% (inactive) | 97% (active) | 97.6% (active) | 6% (inactive) | 99% (active) | 98.3% (active) | 8% (inactive) | 33% (inactive) | 98.2% (active) | 2% (inactive) | 97% (active) | 96.8% (active) | 6% (inactive) | 99% (active) | 96.2% (active) | 8% (inactive) | 98% (active) | 97.9% (active)
NC(=O)c1c(Cl)nc2n1CCS2 | 1% (inactive) | 0% (inactive) | 13.8% (inactive) | 0% (inactive) | -2% (inactive) | -17.4% (inactive) | -2% (inactive) | 1% (inactive) | -1.3% (inactive) | -2% (inactive) | -7% (inactive) | 8.4% (inactive) | -3% (inactive) | -5% (inactive) | -4.2% (inactive) | 4% (inactive) | 1% (inactive) | 0.15% (inactive)
C/C=C/C(=O)N1c2ccccc2CC1c1c(C)[nH]c2ccccc12 (stereo unspecified) | 7% (inactive) | 90% (active) | 94.3% (active) | 3% (inactive) | 96% (active) | 94.8% (active) | 3% (inactive) | 95% (active) | 94.3% (active) | 2% (inactive) | 86% (active) | 96% (active) | 6% (inactive) | 86% (active) | 95.5% (active) | 22% (inactive) | 96% (active) | 96.6% (active)
